Compound activity as filed in PubChem BioAssay.
ST2 IL33 inh – inhibitors of human ST2 (IL1RL1) binding to IL-33, primary screen, biochemical, AlphaLISA. AlphaLISA ST2-Fc/biotin-IL-33 interaction, 1 h. inhibition, % for hits at 17 µM. actives 2.3% (n = 78,000); in the data active means inhibition above about 30%
Target sequence (Q01638 whole entry, looked up): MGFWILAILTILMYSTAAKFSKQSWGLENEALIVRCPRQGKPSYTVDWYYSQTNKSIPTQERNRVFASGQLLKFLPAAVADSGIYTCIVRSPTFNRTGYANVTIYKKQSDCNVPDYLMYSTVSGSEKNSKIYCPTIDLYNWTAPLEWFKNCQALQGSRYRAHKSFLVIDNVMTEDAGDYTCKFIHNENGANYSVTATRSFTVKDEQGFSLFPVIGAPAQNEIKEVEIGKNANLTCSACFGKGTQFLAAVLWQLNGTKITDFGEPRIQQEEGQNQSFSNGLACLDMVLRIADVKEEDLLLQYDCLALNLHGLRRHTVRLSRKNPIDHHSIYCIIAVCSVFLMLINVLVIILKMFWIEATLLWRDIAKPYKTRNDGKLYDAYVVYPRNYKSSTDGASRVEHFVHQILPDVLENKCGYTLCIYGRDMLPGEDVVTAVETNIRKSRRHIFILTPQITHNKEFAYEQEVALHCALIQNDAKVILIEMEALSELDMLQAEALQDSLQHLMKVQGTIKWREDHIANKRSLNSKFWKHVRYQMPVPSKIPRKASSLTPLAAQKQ
An asterisk follows results filed as active; i = inactive. The sample as a whole holds a higher share of hits than the screen did.

SMILES | ST2 IL33 inh
CC(=O)NC[C@H]1O[C@@H](CO)[C@@H](O)[C@H]1N1CCN(c2ccccc2)CC1 | 37.0%*
COc1ccc(N2CCN(Cc3cc(OC)c(O)c([N+](=O)[O-])c3)CC2)cc1 | i
Oc1ccc(N=Cc2nc(-c3ccccc3)oc2O)cc1 | i
COc1ccc(/C=C2\N=C(c3ccc(C)c([N+](=O)[O-])c3)OC2=O)cc1 | i
OCc1ccccc1-n1ncc2cccnc21 | i
COc1ccc(Nc2cc(C)nc(Nc3ccc(NC(=O)C4CCCCC4)cc3)n2)cc1 | 34.0%*
COc1cccc(N2C(=O)Nc3ccccc3C2(O)C(=O)NC2CCCCCCC2)c1 (centres undefined) | i
CN(C)c1ncccc1CNC(=O)Cc1ccc(O)c(F)c1 | i
COc1ccc(-c2cc(-c3ccccc3)nc(=O)[nH]2)cc1 | i
CCCc1cc2c(=O)c(-c3ccc4c(c3)OCCO4)c(CC)oc2cc1O | i
COc1ccc(C(=O)O/N=C(/N)Cc2ccc(Cl)cc2)cc1 | i
Nc1ccc(-c2ccc(F)cc2Cl)cn1 | 35.0%*
N#Cc1nc(COc2ccccc2Cl)oc1N1CCN(Cc2ccccc2)CC1 | 58.0%*
COc1ccc(C(=O)NC[C@H]2O[C@@H](CO)[C@@H](O)[C@H]2N2CCN(c3ccccn3)CC2)cc1 | i
CC(C)[C@H]1NC(=O)[C@@H]2[C@@H](NC(=O)NC3CCCCC3)CCN2C1=O | 43.0%*
COc1cc(C(=O)N2CCN=C2SCc2ccccc2F)cc(OC)c1OC | i
Cc1ccccc1C1=N/C(=C\c2ccc(N(C)C)cc2)C(=O)O1 | 40.0%*
CCn1cc(C(=O)N2CCCC2)c(=O)c2cc(S(=O)(=O)N(C)C3CCCCC3)ccc21 | i
O=C(Nc1ccccc1)N1Cc2[nH]cnc2C[C@H]1c1nc(-c2ccc3ccccc3c2)no1 | 38.0%*
Nc1ccc(-c2nc3ccccc3[nH]2)cc1 | i
O=[N+]([O-])c1cc(C(F)(F)F)ccc1N1CCN(CCOc2nonc2-c2ccccc2)CC1 | 45.0%*
CC(=O)Oc1ccc2c(=O)c(Oc3ccccc3)coc2c1C | i
O=C(CN(C1CCCCC1)S(=O)(=O)c1ccc(Br)cc1)NC1CC1 | i
Cc1c(N=Cc2ccccc2)cc([N+](=O)[O-])cc1[N+](=O)[O-] | i
O=[N+]([O-])c1cc2c(cc1C=Nc1ccc(-c3nc4ccccc4o3)c(O)c1)OCO2 | i
SMILES | ST2 IL33 inh
COc1ccc(CN2CCN(c3ccccc3OC)CC2)cc1OC | 30.0%*
COc1ccc(-c2csc(/C(C#N)=C\c3ccc(OC)o3)n2)cc1 | 49.0%*
CC1(C)Cc2nc3sc4c(OCC(=O)c5ccccc5)ncnc4c3cc2CO1 | i
COCCCNC(=O)c1cc2cc3cc(OC)ccc3nc2s1 | i
CCCOc1ccc(/C=c2\sc3nc(=O)c(Cc4ccccc4)nn3c2=O)cc1 | i
CC(=O)c1ccc(N2CN=c3s/c(=C\c4ccc(I)o4)c(=O)n3C2)cc1 | i
COc1cc(NC(=S)N[C@H]2CO[C@H]3[C@@H]2OC[C@H]3OC(=O)Nc2cccc(C(C)=O)c2)cc(OC)c1 | i
CCOCCn1nc(C)cc1C(=O)N1CCNCC1C(=O)N1CCCC1 (centres undefined) | i
COCCNc1nc(-c2ccc(C(C)(C)C)cc2)nc2ccccc12 | i
N#C/C(=C/c1cn(Cc2ccc(Cl)cc2Cl)c2ccccc12)C(=O)NCC1CCCO1 (centres undefined) | 32.0%*
CCOCCCN(C)C1CCN(C(=O)C2CCN(c3ccc(-c4cccs4)nn3)CC2)CC1 | i
O=c1oc(-c2ccccc2Cl)nc2sc3c(c12)CCC3 | 45.0%*
Cc1cccc(OCc2nnc(SCC(=O)Nc3ccc(C)c(C)c3)o2)c1 | i
O=C(NCC(c1ccco1)N1CCCC1)c1cc(C2CC2)[nH]n1 (centres undefined) | i
CCCc1ccc(Oc2coc3cc(OC)ccc3c2=O)cc1 | i
C=CCN1C(=O)NC(=O)/C(=C/c2ccc(OCc3ccccc3F)cc2)C1=O | i
Cc1cccc(/C=C2\N=C(c3ccc4c(c3)OCO4)OC2=O)c1 | i
Cc1ccsc1-c1nc(CN2CCc3c(nc(CC4CC4)[nH]c3=O)C2)c(C)o1 | i
O=C(Cn1nc(-c2ccccc2)ccc1=O)NC1CCCC1 | i
OC(Cc1ccccc1)c1ccccc1 (centres undefined) | i
COc1ccc(Nc2nc(Nc3ccc(OC)cc3)c([N+](=O)[O-])cc2[N+](=O)[O-])cc1 | i
O=c1oc(-c2cccs2)nc2sc3c(c12)CCC3 | i
CC(C)c1ccc(NC(=O)c2ccc3c(c2)NC(=O)C2CCCCN32)cc1 (centres undefined) | 99.0%*
Cc1ccc(CNS(=O)(=O)c2cccc3nonc23)o1 | i
Cc1cccn2c(=O)c3cc(C(=O)NCC4CCCO4)c(=N)n(CCCn4ccnc4)c3nc12 (centres undefined) | i
SMILES | ST2 IL33 inh
COc1ccc(OC)c(-c2ccc(NC(=O)CN)c(F)c2)c1 | i
CC(=O)N1N=C(c2ccc(Cl)cc2)OC1(C)C | i
O[C@H]1[C@H](NCc2ccc(-c3ccccc3)cc2)[C@H]2CO[C@H](O2)[C@@H]1Oc1ccccc1 | i
COc1ccc(-n2c(N)c(C#N)c3nc4ccccc4nc32)cc1 | i
Cc1ccccc1OCCCN1CCOCC1 | i
Cc1ccccc1N1CCN(C2CCCN(C(=O)Cn3nc4ccccc4n3)C2)CC1 (centres undefined) | i
CCN(CC)C1CCN(c2ncnc3c2CCN(C(=O)C2CC2)C3)C1 (centres undefined) | i
C=CCc1cc(OC)ccc1OCCOCCN1CCOCC1 | i
COc1ccc(C(=O)Nc2ccccc2F)cc1 | i
COc1ccccc1OCCOc1cccc(Cl)c1 | i
NS(=O)(=O)c1ccc(NC(=O)c2cccc([N+](=O)[O-])c2)cc1 | i
COc1cc(C2CC(=O)Nc3c2ccc2ccccc32)ccc1OC(=O)c1cccs1 (centres undefined) | i
O=C(Nc1ccccc1F)c1ccc2nc(-c3ccco3)c(-c3ccco3)nc2c1 | i
CCn1cnc(NC(=O)N(C)Cc2ccc(OC)cc2)n1 | i
Cc1cccc(N=Cc2nc(-c3ccc(Cl)cc3)oc2O)c1 | i
CNc1cc(-c2ccc3ccccc3n2)c2cc[nH]c2n1 | 52.0%*
CC(C)(C)n1cnc2cc(NCc3ccccn3)ccc21 | i
O=C(Nc1ccc(Nc2ccccc2)cc1)C1CC1c1ccccc1 (centres undefined) | 30.0%*
Cc1ccccc1-c1cc(O)c2c(c1)CN(C(=O)c1cccc(=O)[nH]1)CCO2 | i
CC1=CC(=O)C=C(C)C1=NOC(=O)c1ccc([N+](=O)[O-])cc1[N+](=O)[O-] | i
COCCNC(=S)N[C@H]1C[C@H]2C(=O)NC[C@@H](CCC(=O)N3CCN(c4ccccc4)CC3)N2C1 | i
O=C(Nc1ccc([N+](=O)[O-])cc1)c1cc(I)ccc1Cl | i
Cc1cccc(C2=N/C(=C\c3ccc(C)o3)C(=O)O2)c1 | 53.0%*
NCCCNc1ccc(Cl)cc1[N+](=O)[O-] | i
Cc1ccc(C)c(CN2CCCN(CC(=O)NC3CCCCC3)S2(=O)=O)c1 | i
